Key:
Experiment in all cases: relative growth (AUC of 72 h growth curve relative to DMSO control, dAUC) (ratio); higher = more growth (less inhibition), active = hit call of the paper
Conditions in all cases: 20 µM;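 active = growth AUC significantly below the DMSO wells by Dunnett test; inactive = the rest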
[1] = tested on: Aeromonas 1 (Aeromonas sp. AE235)
In short: (§1)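 Isolates from Icelandic stream sediments and Silwood Park soil, along with whole sediment communities, were grown in Luria–Bertani medium to carrying capacity and diluted 1:100 into 96-well plates with each chemical at 20 µM (1% DMSO). A600 was measured hourly for 72 h, and values were averaged over three biological replicates. Relative growth (dAUC) is the spline-integrated growth-curve area over the mean of the DMSO controls.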

[2] = tested on: Aeromonas 2 (Aeromonas sobria)
In short: as §1

[3] = tested on: Aeromonas 3 (Aeromonas popoffii)
In short: as §1

[4] = tested on: Argrobacterium 1 (Agrobacterium sp.)
In short: as §1

[5] = tested on: Arthrobacter 1 (Arthrobacter humicola)
In short: as §1

[6] = tested on: Arthrobacter 2 (Arthrobacter humicola)
In short: as §1

[7] = tested on: Arthrobacter 3 (Arthrobacter sp.)
In short: as §1

[8] = tested on: Community 10
In short: as §1

[9] = tested on: Community 4
In short: as §1

[10] = tested on: Community 6
In short: as §1

[11] = tested on: Community 7
In short: as §1

[12] = tested on: Community 8
In short: as §1

[13] = tested on: Community 9
In short: as §1

[14] = tested on: Flavobacterium 1 (Flavobacterium glaciei)
In short: as §1

[15] = tested on: Flavobacterium 2 (Flavobacterium succinicans)
In short: as §1

[16] = tested on: Hymenobacter 1 (Hymenobacter glaciei)
In short: as §1

[17] = tested on: Microbacterium 1 (Microbacterium arborescens)
In short: as §1

[18] = tested on: Neobacillus 1 (Neobacillus soli)
In short: as §1

[19] = tested on: Oryzobacter 1 (Oryzobacter terrae)
In short: as §1

[20] = tested on: Paenibacillus 1 (Paenibacillus castaneae)
In short: as §1

Measured: relative growth

COC(=O)c1ccccc1S(=O)(=O)NC(=O)Nc1nc(C)nc(OC)n1
inactive: [1] 1.02 | [2] 1.01 | [3] 1.07 | [4] 0.964 | [5] 1.16 | [6] 1.14 | [7] 1.01 | [8] 1.23 | [9] 1.16 | [10] 1.12 | [11] 0.941 | [12] 1.1 | [13] 1.1 | [14] 1.09 | [15] 1.08 | [16] 1.14 | [17] 1.01 | [18] 1.11 | [19] 0.997 | [20] 1.16

CCCCc1c(C)nc(NCC)nc1OS(=O)(=O)N(C)C
inactive: [1] 0.942 | [2] 0.942 | [3] 1.04 | [4] 1.03 | [5] 0.911 | [6] 0.863 | [7] 0.926 | [8] 0.816 | [9] 0.948 | [10] 0.944 | [11] 1.04 | [12] 1.05 | [13] 0.969 | [14] 0.978 | [15] 0.904 | [16] 1.06 | [17] 1.02 | [18] 0.963 | [19] 1.09 | [20] 0.906

CCC(C)c1ccccc1OC(=O)NC (stereo not given)
inactive: [1] 1 | [2] 0.975 | [3] 0.991 | [4] 1.06 | [5] 0.921 | [6] 1.08 | [7] 1.08 | [8] 1.08 | [9] 1.06 | [10] 1.07 | [11] 1.02 | [12] 1.05 | [13] 1.07 | [14] 1.11 | [15] 1.02 | [16] 0.856 | [17] 1.04 | [18] 1.06 | [19] 0.993 | [20] 1

CO/C=C(/C(=O)OC)c1ccccc1Oc1cc(Oc2ccccc2C#N)ncn1
inactive: [1] 0.938 | [2] 0.929 | [3] 0.947 | [4] 1.02 | [5] 0.985 | [6] 1 | [7] 1.08 | [8] 0.868 | [9] 1.1 | [10] 0.903 | [11] 0.834 | [12] 1.03 | [13] 1.04 | [14] 1.09 | [15] 0.99 | [16] 1.03 | [17] 0.975 | [18] 1.01 | [19] 1.13 | [20] 1.01

CCCC(Cn1cncn1)c1ccc(Cl)cc1Cl (stereo not given)
inactive: [1] 0.932 | [2] 0.996 | [3] 1.01 | [4] 1.15 | [5] 1 | [6] 1.02 | [7] 0.987 | [8] 0.973 | [9] 1.11 | [10] 1.06 | [11] 0.902 | [12] 1.09 | [13] 1.12 | [14] 1.07 | [15] 0.966 | [16] 0.877 | [17] 0.99 | [18] 1.09 | [19] 1.05 | [20] 1.06

O=C(NC(=O)c1c(F)cccc1F)Nc1ccc(OC(F)(F)C(F)OC(F)(F)F)c(Cl)c1 (stereo not given)
inactive: [1] 0.958 | [2] 0.975 | [3] 0.988 | [4] 0.995 | [5] 0.843 | [6] 0.911 | [7] 0.942 | [8] 0.965 | [9] 0.934 | [10] 0.934 | [11] 1.11 | [12] 0.997 | [13] 0.925 | [14] 0.951 | [15] 0.969 | [16] 0.944 | [17] 1.05 | [18] 0.888 | [19] 0.958 | [20] 0.957

COP(=S)(OC)Oc1ccc(SC)c(C)c1
inactive: [1] 1.02 | [2] 0.974 | [3] 1.03 | [4] 1.05 | [5] 1.17 | [6] 0.942 | [7] 1.01 | [8] 0.993 | [9] 0.985 | [10] 1.05 | [11] 0.973 | [12] 1 | [13] 1.02 | [14] 0.934 | [15] 0.998 | [16] 1.01 | [17] 0.99 | [18] 0.955 | [19] 1.02 | [20] 1.02

O=C1C=C(N(Cc2ccc(Cl)nc2)CC(F)F)CO1
inactive: [1] 0.953 | [2] 0.967 | [3] 0.978 | [4] 0.974 | [5] 1.05 | [6] 1.08 | [7] 1.01 | [8] 0.814 | [9] 1.01 | [10] 0.923 | [11] 0.945 | [12] 0.997 | [13] 0.992 | [14] 1.09 | [15] 0.993 | [16] 1.1 | [17] 1.04 | [18] 1.02 | [19] 1.11 | [20] 0.899

CCOP(=S)(OCC)Oc1cc(C)nc(C(C)C)n1
inactive: [1] 0.987 | [2] 0.964 | [3] 0.98 | [4] 1.16 | [5] 0.981 | [6] 0.834 | [7] 0.888 | [8] 0.743 | [9] 0.904 | [10] 0.958 | [11] 1.1 | [12] 0.976 | [13] 0.912 | [14] 0.913 | [15] 0.909 | [16] 0.975 | [17] 0.969 | [18] 0.943 | [19] 1.09 | [20] 0.922

CCCCCCCCCCCCNC(=N)N
inactive: [1] 0.94 | [2] 0.928 | [3] 0.97 | [11] 0.993 | [12] 0.788 | [15] 0.832 | [17] 0.881 | [18] 0.98 | [20] 0.893
active: [4] 0.233 | [5] 0.0065 | [6] 0.00389 | [7] 0.0063 | [8] 0.505 | [9] 0.501 | [10] 0.407 | [13] 0.294 | [14] 0.00294 | [16] 0.00418 | [19] 0.00315

CCCCC(C#N)(Cn1cncn1)c1ccc(Cl)cc1 (stereo not given)
inactive: [1] 0.946 | [2] 0.901 | [3] 0.979 | [4] 1.07 | [5] 0.975 | [6] 0.849 | [7] 0.841 | [8] 0.956 | [9] 0.921 | [10] 0.931 | [11] 0.991 | [12] 0.904 | [13] 0.937 | [14] 0.856 | [15] 0.885 | [16] 0.912 | [17] 0.925 | [18] 0.942 | [19] 1.12 | [20] 0.97

Cc1cc(C)c(C2=C(OC(=O)CC(C)(C)C)C3(CCCC3)OC2=O)c(C)c1
active: [14] 0.346
inactive: [1] 1.09 | [2] 0.978 | [3] 1.05 | [4] 1.11 | [5] 0.927 | [6] 0.864 | [7] 0.789 | [8] 0.848 | [9] 1.19 | [10] 0.917 | [11] 0.932 | [12] 1.08 | [13] 1.03 | [15] 0.981 | [16] 0.896 | [17] 1.02 | [18] 1.01 | [19] 1.16 | [20] 0.994

Cc1cc(C(F)(C(F)(F)F)C(F)(F)F)ccc1NC(=O)c1cccc(I)c1C(=O)NC(C)(C)CS(C)(=O)=O
active: [4] 0.695
inactive: [1] 0.939 | [2] 0.974 | [5] 0.792 | [6] 1.02 | [7] 0.822 | [8] 1.21 | [9] 0.805 | [10] 0.894 | [11] 1.15 | [12] 1.07 | [13] 0.75 | [14] 0.818 | [15] 1.2 | [16] 0.857 | [17] 0.925 | [18] 1.09 | [19] 0.97 | [20] 1.02
1.41: [3]

COP(N)(=O)SC (stereo not given)
active: [6] 0.0085 | [7] 0.137 | [10] 0.626 | [13] 0.575 | [14] 0.117 | [20] 0.194
inactive: [1] 0.996 | [2] 1 | [3] 0.972 | [4] 1.14 | [5] 0.92 | [8] 0.803 | [9] 0.808 | [11] 1.34 | [12] 0.924 | [15] 0.952 | [16] 1.01 | [17] 0.992 | [18] 0.856 | [19] 1.03

O=C(NC(=O)c1c(F)cccc1F)Nc1ccc(Cl)cc1
inactive: [1] 1.01 | [2] 1.01 | [3] 0.986 | [4] 1.04 | [5] 0.955 | [6] 0.985 | [7] 1.09 | [8] 0.795 | [9] 0.924 | [10] 0.996 | [11] 0.985 | [12] 1.06 | [13] 1.05 | [14] 0.844 | [15] 0.949 | [16] 0.917 | [17] 1.03 | [18] 0.942 | [19] 1.04 | [20] 0.957

CON(C)C(=O)Nc1ccc(Cl)c(Cl)c1
active: [6] 0.595
inactive: [1] 0.924 | [2] 0.996 | [3] 0.996 | [4] 0.869 | [5] 0.952 | [7] 0.929 | [8] 1.03 | [9] 0.943 | [10] 0.995 | [11] 1.01 | [12] 1.07 | [13] 1.03 | [14] 1.01 | [15] 0.923 | [16] 0.961 | [17] 1.05 | [18] 0.908 | [19] 1.04 | [20] 1
